According to PubChem BioAssay (Tox21):
Inconclusive results are not listed. The source made the active and inactive calls. Calls follow the shape of the full dose curve.

assay: qHTS assay to identify small molecule agonists of H2AX - cell viability counter screen (AID 1224847); settings: CHO-K1 viability, CellTiter-Glo luminescence, 3 h; series mostly up to 154 µM; activity change, negative = cytotoxicity: at the top concentration; also: top concentration of the series differs between compounds; nearly all actives have a fitted effect of over 30% in size
How it was run: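 Wild-type CHO-K1 cells (10% FBS medium) were plated overnight at 37C, exposed to compounds at 15 concentrations for 3 hr at 37C (0.76% DMSO final), and viability was read as CellTiter-Glo luminescence after 30 min at room temperature.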
% is scaled to controls: 0 for no effect and ±100 for the full control effect.

Compound | activity change, negative = cytotoxicity
O=C(O)COc1ccc2ccccc2c1 | 4.8% (inactive)
CCC(C)SSC(C)CC (stereo unspecified) | -1.91% (inactive)
COC(=O)c1ccccc1Cl | 3.23% (inactive)
C=CCOC(=O)CCCCCCCC | 8.71% (inactive)
Nc1ccc(C(=O)NCC(=O)O)cc1 | -1.54% [at 70.9 µM] (inactive)
CC[N+](C)(CC)CC | -2.7% (inactive)
